# Out of some 290,000 compounds screened, about 890 (0.31%) were called active. No stated cut-off is given here; in the data, active means inhibition mostly above about 52% (no sharp cut-off); inactive means mostly below about 76%. What follows is part of a selection rich in actives, with near analogues and random picks from the rest.
# Test: cell-free HIV fusion peptide-binding blockers – biochemical, uHTS, fluorescence dequenching, primary screen (AID 1986)
# Details: 30 min, stronger effect = higher value
# [1] = measured here: repeat confirmation average inhibition, at 18.6 µM
Compound,inhibition (at 20 µM),inhibition [1]
COc1ccc(/C=c2\sc3nc(-c4ccccc4)c(-c4ccccc4)n3c2=O)cc1OC,-0.1% (inactive),–
O=C(O)/C=C\C(=O)Nc1ccccc1C(=O)NCc1ccccc1,-0.8% (inactive),–
COCCNC(=O)C(c1ccc(F)cc1)N(Cc1ccco1)C(=O)CCC(=O)Nc1ccccn1 (configuration not stated),-1.2% (inactive),–
O=C(O)c1ccccc1N/N=C/c1c(Sc2nnnn2-c2ccccc2)nc2ccccn2c1=O,80.8% (active),54.8%
Cc1ccc(Nc2c(-c3ccccn3)nc3cc(C)ccn23)cc1,0.3% (inactive),–
O=C1OC(/C=C/c2ccc(Cl)cc2Cl)=NC/1=C\c1cccs1,54.2% (active),–
COc1cc(/C=C2\N=C(c3ccccc3)OC2=O)ccc1OC(C)=O,1.1% (inactive),–
N#C/C(=C\c1ccco1)c1nc2ccccc2s1,146% (inactive),–
COc1cccc(/C=N/NC(=O)c2oc3nc(-c4ccccc4)cc(-c4ccco4)c3c2N)c1,54.2% (active),55.5%
COC(=O)/C=c1/sc2nc3ccccc3n2c1=O,6.3% (inactive),–
O=C1/C(=C\c2ccc(Br)cc2)SC(=S)N1NS(=O)(=O)c1ccccc1,67.6% (inactive),0.2%
O=C(O)c1cccc(-n2c(O)c(C=C3N=c4ccccc4=N3)sc2=S)c1,32.8% (inactive),–
Cc1ccccc1C(=O)NC1CCN(CC(=O)Nc2nccs2)CC1,2.2% (inactive),–
Cc1nc2c(C(=O)NCc3ccccc3Cl)c[nH]n2c(=O)c1Cl,49.3% (inactive),–
CCOC(=O)C1=C(CC)OC(N)=C(C#N)C1c1ccc(OC)c(C)c1OC (configuration not stated),-1.8% (inactive),–
COc1ccccc1N1CCN(C(=O)CCc2ccc(S(=O)(=O)NCC(C)C)cc2)CC1,0.1% (inactive),–
Nc1c(C(=O)N/N=C/c2ccccc2Cl)oc2nc(-c3ccccc3)cc(-c3ccco3)c12,51.3% (active),69.2%
Cc1ccc(N2CC(C(=O)Nc3nnc(SCC(=O)NCC4CCCO4)s3)CC2=O)cc1 (configuration not stated),0.9% (inactive),–
Oc1ccccc1N1CCN(C(=S)NCCc2ccccc2)CC1,9.4% (inactive),–
O=[N+]([O-])c1cc(/C=N\Nc2nc(-c3ccccc3)cs2)ccc1O,33.1% (inactive),–
COc1cc(/C=C2\SC(=O)NC2=O)ccc1Oc1ccc([N+](=O)[O-])cc1[N+](=O)[O-],63% (active),–
N/C(CC(=O)NC1CCCCC1)=N\OCC(=O)Nc1ccc(Cl)c(Cl)c1,1.7% (inactive),–
CC(C)=C1C(=O)NN(c2ccc(F)c(Cl)c2)C1=O,32.6% (inactive),–

Compound,inhibition (at 20 µM),inhibition [1]
COC(=O)c1ccc(N2NC(=O)/C(=C/c3ccc(-c4ccc(Cl)c(C(=O)O)c4)o3)C2=O)cc1,54.7% (active),–
c1ccc(-c2nc3ccccc3c3nncn23)cc1,-1.8% (inactive),–
CCC1(CC)Cc2ccccc2C(=C(C#N)C#N)N1,0.7% (inactive),–
Cc1nn(-c2ccc3ccccc3c2)c(=O)c2ccccc12,0% (inactive),–
COC(=O)c1cc(N2CCNCC2)nc2ccccc12,6.8% (inactive),–
O=C(O)c1c(Cl)c(Cl)c(Cl)c(Cl)c1C(=O)N1CCOCC1,4.1% (inactive),–
CCN(CC)c1ccc2cc(C(N)=O)c(=N)oc2c1,136% (inactive),–
CC(C)Cc1ccc(CN2CCCC(NC(=O)CCN3CCCO3)C2)cc1 (configuration not stated),-1.9% (inactive),–
CCOC(=O)N1CC=C2C(C#N)=C(N)C(C#N)(C#N)[C@H](c3ccccc3OCC)[C@H]2C1,0.7% (inactive),–
N#C/C(=N\Nc1ccc(S(=O)(=O)N2CCc3ccccc32)cc1)C(N)=S,51.3% (active),–
O=C1NC(=Nc2ccccc2Cl)S/C1=C\c1ccc(C(=O)O)cc1,26.9% (inactive),–
C=CCn1c(C)c(/C=C/c2cc[n+](C)cc2)c2ccccc21,103% (active),81%
CC1=NN(c2nc(-c3ccccc3)cs2)C(=O)C1,47.5% (inactive),–
COc1cc(/C=C2/SC(=S)N(Cc3ccccc3)C2=O)cc(Cl)c1O,119% (active),88%
N#C/C(=C\c1ccccc1OCc1ccc(C(=O)O)cc1)c1ccccc1,19.1% (inactive),–
CCCCn1c(N)c(NCc2ccccc2OC)c(=O)[nH]c1=O,2.3% (inactive),–
COc1ccc(Cc2nc3ccccc3[nH]c2=O)cc1,-2.8% (inactive),–
O=C(O)CCCN1C(=O)/C(=C\c2ccccc2OCc2ccccc2)SC1=S,63.8% (inactive),37.2%
CCOC(Cn1c(SCc2cc(C(C)=O)ccc2OC)nc2ccccc2c1=O)OCC,3.3% (inactive),–
COc1cccc(Nc2nc3ccccc3nc2NS(=O)(=O)c2cccs2)c1,69.4% (inactive),30.8%
COc1cccc(OC)c1C(=O)Oc1ccc2c(c1)O/C(=C\c1ccncc1)C2=O,3.9% (inactive),–
COc1ccc(C(=O)NNC(=O)Cc2ccc(Cl)cc2)cc1,0.6% (inactive),–
CC(C)(C)c1ccc(C(=O)Nc2cccc3ncccc23)cc1,62% (active),65.1%

Compound,inhibition (at 20 µM),inhibition [1]
CCOc1cc(NC(=S)NCCCN2CCOCC2)c(OCC)cc1NC(=O)c1cccs1,-2.2% (inactive),–
CCCC(=O)NC(Nc1ccc(S(=O)(=O)Nc2cc(C)on2)cc1)(C(=O)OCC)C(F)(F)F (configuration not stated),-1.8% (inactive),–
O=C(CN1CCN(c2ccccc2F)CC1)c1c[nH]c2ccc(F)cc12,4% (inactive),–
Cc1ccccc1/C=C1\SC(=S)N(/N=C/c2cc([N+](=O)[O-])ccc2O)C1=O,26.8% (inactive),–
CCCCCOc1ccc(/C=c2\sc3nc(=O)c(-c4ccccc4)nn3c2=O)cc1OC,51.8% (active),–
COc1ccc(-c2nc(NC(=O)C3CC(=O)N(c4ccc5c(c4)OCCO5)C3)sc2C)cc1 (configuration not stated),2.7% (inactive),–
COC(=O)Cc1cccc2c(=O)c3ccccc3oc12,-2% (inactive),–
Cc1cc(-c2csc(NC(=O)c3ccc(=O)[nH]c3)n2)c(C)n1Cc1ccco1,61% (active),–
Oc1c(Br)cc(Br)cc1/C=N/n1c(-c2ccccc2)n[nH]c1=S,20.3% (inactive),–
COc1cc(/C=N/NC(N)=O)ccc1OCC(=O)Nc1ccc(C)c(C)c1,11.1% (inactive),–
CCOc1ccc(NC(=O)CSc2ncn[nH]2)c([N+](=O)[O-])c1,0.8% (inactive),–
CCOC(=O)N1CCN(C(=O)C2CCN(S(=O)(=O)c3c(C)cc(C)cc3C)CC2)CC1,-1.7% (inactive),–
CC(C(=O)N1CCN(C(=O)c2ccco2)CC1)n1sc2ccccc2c1=O (configuration not stated),1.6% (inactive),–
COc1cccc2c(=O)c(C(=O)O)c[nH]c12,2% (inactive),–
COc1ccc(OC)c(/C=c2\sc3nc(-c4cccs4)nn3c2=O)c1,60.9% (active),58%
c1ccc2[nH]c3cc4ncnc4cc3nc2c1,59.7% (active),95.9%
CN1CCN(c2ccc(NC(=O)COc3ccccc3[N+](=O)[O-])cc2)CC1,-1.4% (inactive),–
O=C(O[C@@H]1OC2COC(=O)c3cc(O)c(O)c(O)c3-c3c(cc(O)c(O)c3O)C(=O)O[C@@H]([C@H]1O)[C@@H]2O)c1cc(O)c(O)c(O)c1,31.6% (inactive),–
O=c1cc2c(=O)oc3cc(O)c(O)oc3c2c(O)c1O,44.6% (inactive),–
O=C(O)CCn1c(=O)n(CCC(=O)O)c(=O)n(CCC(=O)O)c1=O,0.1% (inactive),–
Clc1ccccc1Cn1c(/C=C/c2ccco2)nc2ccccc21,54.5% (inactive),0.3%
CCOC(=O)c1oc2ccccc2c1NC(=O)C1CCCCC1,2.3% (inactive),–
Cc1cnc(C(=O)OCc2csc(CC(=O)Nc3ccccc3C)n2)cn1,1.8% (inactive),–

Compound,inhibition (at 20 µM),inhibition [1]
CCN(CC)c1ccc(/C=C2/C(=O)ON=C2C)cc1,100% (active),–
O=C1OC(c2cccs2)=N/C1=C/c1ccc(-c2cccc(C(=O)O)c2)o1,53% (inactive),13.5%
O=C(O)COc1ccc(/C=C2\SC(=Nc3ccccc3)N(c3ccccc3)C2=O)cc1,36.9% (inactive),–
O=C(CN1C(=O)/C(=C/c2ccco2)SC1=S)Nc1ccc(O)c(C(=O)O)c1,58.3% (active),–
O=C1NC(=S)N(C(=O)c2ccc(F)cc2)/C1=C/c1cccnc1,4.6% (inactive),–
COc1cc2c(cc1O)CC[n+]1cc3c(OC)c(OC)ccc3cc1-2,0.6% (inactive),–
CSC1=NSC2=NC(=O)/C(=C/c3coc4ccc(O)cc4c3=O)C(=N)N12,57.5% (active),–
CCCCN1C(=O)/C(=C/C=C2\N(C)c3ccccc3C2(C)C)SC1=S,-0.3% (inactive),–
CCCC1(c2ccccc2)NC(=O)N(CC(=O)Nc2cc(OC)cc(OC)c2)C1=O (configuration not stated),0.8% (inactive),–
CCOc1ccc2nc(SCC(=O)c3ccc(C)s3)sc2c1,0% (inactive),–
O=[N+]([O-])c1cc(Cl)cc(/C=N/Nc2nc3ccccc3s2)c1O,31.5% (inactive),–
Cc1ccc2c(c1)N(CCC(=O)NCCCOC(C)C)C(=O)C(C)O2 (configuration not stated),-1.1% (inactive),–
COC(=O)c1cc2c(C)c(C)c3ccccn3c-2c1C(=O)OC,-1.6% (inactive),–
Cc1ccc(NC(=O)CN2C(=O)S/C(=C/c3ccc(-c4cccc(C(=O)O)c4)o3)C2=O)cc1,79.5% (active),–
CCN1CCN(Cc2c(O)ccc3c2O/C(=C\c2ccccc2)C3=O)CC1,67.8% (inactive),22.1%
COc1ccc(-c2cc(CCCC(=O)N3CCN(c4ccc(OC)cc4)CC3)no2)cc1,-1.3% (inactive),–
COC(=O)c1cc(O)c(O)c(O)c1,11% (inactive),–
Cc1ccc(/C=C2\SC(=S)N(C3CCS(=O)(=O)C3)C2=O)o1 (configuration not stated),25.1% (inactive),–
Cc1ccc(-c2onc3ccc(C=O)cc23)cc1,-0.6% (inactive),–
COC(=O)Cn1cc(/C=C/c2cc[n+](C)cc2)c2ccccc21,115% (active),96.1%
O=C(O)c1ccc(/C=N/NC(=O)c2cc(-c3ccc4c5c(cccc35)CC4)n[nH]2)cc1,61.2% (inactive),7%
CC(C)(C)C(=O)Nc1ccc(C(=O)Nc2cccc(Oc3ccc(C(=O)O)c(C(=O)O)c3)c2)cc1,37.8% (inactive),–

# Source: PubChem BioAssay AID1986 (Sanford-Burnham Center for Chemical Genomics, 2009)
